# Assay outcomes as filed in PubChem.
# Pf Dd2 inh = P. falciparum Dd2 growth inhibition; actives 2.3% (n = 94,000); activity change, % at 10 µM; SYBR Green, 72 h; active compounds read low; in the data active = activity change below about -80%; inconclusive = no clear call, values can overlap the other calls
# C diff growth = inhibitors of Clostridium difficile growth | actives 0.25% (n = 86,000) | Clostridium difficile clinical isolate growth, OD600, 24 h; active compounds read low | growth activity, negative = inhibition, % at 16 µg/mL (by protocol) | AID 1259249;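 active = mean growth activity at or below -80% and every replicate also at or below -80%; inconclusive = mean at or below -80% but some replicate above -80%; inactive = mean growth activity above -80%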;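 note: 0% = DMSO wells and -100% = levofloxacin 16 µg/mL wells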
# T cruzi growth-1 = blocks T. cruzi growth in NIH3T3 culture; T. cruzi beta-gal in NIH3T3, GalScreen luminescence, 90 h; inhibition, % at 8.34 µM; actives 5.9% (n = 77,000); AID 624255;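 active = mean inhibition above about 93%, with at least 55% of replicates each passing it, limit read from the data, passing the limit was not always enough; inconclusive = only one of those two conditions holds; inactive = neither condition holds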
# T cruzi growth-2 = Trypanosoma cruzi proliferation inhibition | shares compounds with T cruzi growth-1 | T. cruzi beta-gal in NIH3T3, GalScreen luminescence, 90 h | inhibition, % at 8.35 µM | actives 72% (n = 5,600) | AID 651739;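 active = mean replicate inhibition above about 95% and at least 55% of replicates individually reaching it, limit read from the data; inconclusive = only one of the two criteria is met; inactive = neither criterion is met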
# T cruzi growth-3 = blocks T. cruzi growth in NIH3T3 host cells; actives 21% (n = 5,600); T. cruzi beta-gal in NIH3T3, GalScreen luminescence, 90 h; AID 651740; inhibition, % at 2.09 µM; shares compounds with T cruzi growth-1;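 active = mean inhibition above about 95%, with at least 55% of replicates also reaching it, limit read from the data; inconclusive = meets just one of the two conditions; inactive = meets neither condition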;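 note: plate controls were neutral control median for no effect and positive control median for full effect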
# 3T3 cytotox = NIH/3T3 (mouse) viability loss; shares compounds with T cruzi growth-1; NIH/3T3 viability, CellTiter-Glo ATP luminescence, 90 h; cytotoxicity (signal decrease), % at 8.35 µM; actives 14% (n = 5,600); AID 651742;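 active = mean signal decrease across replicates above about 35% based on untreated-well scatter, with enough replicates individually passing, limit read from the data; inconclusive = no rule stated though some were filed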;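 note: 0% = median of neutral control wells and 100% = median of positive control wells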
# NIH3T3 tox 2 = NIH/3T3 (mouse) viability loss | shares compounds with T cruzi growth-1 | NIH/3T3 viability, CellTiter-Glo ATP luminescence, 90 h | inhibition, % at 24.9 µM | actives 56% (n = 5,600);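 active = mean loss of cell viability signal at or above a set limit, and enough replicates individually reaching it; inconclusive = meets only the mean limit or only the replicate share; inactive = meets neither condition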;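 note: 0% = median of neutral control wells and 100% = median of positive control wells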
# Active calls of the source: *; ? = inconclusive; . = no result shown; + = active, no number. A selection: hits, their analogues and other compounds. The true share with any hit is near 6.8%.
SMILES,Pf Dd2 inh,C diff growth,T cruzi growth-1,T cruzi growth-2,T cruzi growth-3,3T3 cytotox,NIH3T3 tox 2
Cc1ccc(S(=O)(=O)N[C@H]2CC[C@@H](CC(=O)NCCc3ccncc3)O[C@@H]2CO)cc1,-6.9,0.2,-16.8,.,.,.,.
C[C@H](CO)N1C[C@H](C)[C@H](CN(C)Cc2ccc(C(=O)O)cc2)Oc2ccc(NS(=O)(=O)c3cccs3)cc2C1=O,30.3,-3.9,0.0,.,.,.,.
C[C@@H]1CN([C@@H](C)CO)C(=O)c2ccccc2-c2ccccc2CO[C@@H]1CN(C)C(=O)Nc1cccc(F)c1,-16.7,.,49.4,.,.,.,.
C[C@H](CO)N1C[C@H](C)[C@H](CN(C)S(=O)(=O)c2ccc(Cl)cc2)OCCCC[C@H](C)Oc2ccc(NC(=O)C3CCCCC3)cc2C1=O,-68.1,-0.6,106.4*,110.8*,72.3,17.6,51.0*
CCCN(C)C[C@@H]1OCCCC[C@@H](C)Oc2ccc(NS(=O)(=O)c3ccc(Cl)cc3)cc2C(=O)N([C@H](C)CO)C[C@@H]1C,-60.9,-0.4,-1.9,.,.,.,.
C[C@H](CO)N1C[C@H](C)[C@@H](CN(C)S(=O)(=O)c2ccc(Cl)cc2)OCCCC[C@H](C)Oc2ccc(NC(=O)C3CCCCC3)cc2C1=O,-66.6,5.6,107.5*,104.4*,45.7,-22.3,-4.0
CO[C@H]1CN(C)C(=O)c2ccc(NC(=O)c3ccccc3)cc2OC[C@H](C)NC[C@@H]1C,26.0,-5.4,.,.,.,.,.
C[C@@H]1CN([C@@H](C)CO)C(=O)Cc2cc(NC(=O)Nc3cccc4ccccc34)ccc2O[C@@H]1CN(C)Cc1ccc2c(c1)OCO2,-0.2,-2.2,102.8*,109.1*,-13.8,15.4,52.1*
O=C(c1cccc(F)c1)N1CCCCN2[C@@H](CO)[C@@H](c3ccc(-c4ccncc4)cc3)[C@@H]2C1,8.4,-5.6,81.5,.,.,.,.
C[C@@H]1CCCCO[C@H](CN(C)C(=O)Cc2ccccc2)[C@H](C)CN([C@H](C)CO)C(=O)c2cc(N(C)C)ccc2O1,.,-1.0,8.2,.,.,.,.
CCC(=O)N(C)C[C@@H]1Oc2ncc(C#Cc3ccccc3OC)cc2C(=O)N([C@H](C)CO)C[C@H]1C,-32.1,1.2,74.5,.,.,.,.
COc1ccc([Si](C)(C)[C@H]2[C@H](CCO)O[C@@]3(C(=O)N(Cc4ccccc4)c4ccc(N5CCC5=O)cc43)[C@@H]2C)cc1,.,4.4,.,.,.,.,.
COc1ccc(NC(=O)Nc2ccc3c(c2)C(=O)N([C@H](C)CO)C[C@@H](C)[C@H](CN(C)S(=O)(=O)c2ccc(C)cc2)OCCCC[C@H](C)O3)cc1,-66.6,.,72.5,.,.,.,.
CO[C@@H]1CN(C)C(=O)c2cc(NC(=O)C3CCOCC3)ccc2OC[C@@H](C)N(CC2CCOCC2)C[C@H]1C,.,.,18.2,.,.,.,.
COCC#Cc1ccc([C@@H]2[C@@H](CO)N3CCCCN(Cc4ccncc4)C[C@H]23)cc1,7.8,-0.9,56.6,.,.,.,.
COc1ccc(C#Cc2ccc3c(c2)[C@@H]2[C@@H](CCN2C(=O)C2CCCC2)[C@@H](CO)N3)cc1,?,29.1,.,.,.,.,.
COc1ccccc1C#Cc1cnc2c(c1)C(=O)N([C@@H](C)CO)C[C@H](C)[C@H](CN(C)CC1CC1)O2,-37.5,7.8,.,.,.,.,.
CCCNC(=O)N1C[C@H](C)[C@H](OC)CN(C)C(=O)c2cc(NC(=O)CCC)ccc2OC[C@@H]1C,-9.9,.,32.4,.,.,.,.
Cc1ccc(S(=O)(=O)N(C)C[C@@H]2OCCCC[C@H](C)Oc3ccc(NC(=O)c4ccccc4)cc3C(=O)N([C@H](C)CO)C[C@@H]2C)cc1,-71.7,.,95.3*,104.3*,55.3,-14.2,?
CCCNC(=O)N[C@H]1C=C[C@H](CC(=O)NC2CCC2)O[C@H]1CO,-1.1,2.1,.,.,.,.,.
Cc1ccccc1S(=O)(=O)N(C)C[C@H]1OCc2ccccc2-c2c(n(C)c3ccccc23)C(=O)N([C@H](C)CO)C[C@@H]1C,-64.2,.,?,96.3*,56.3,-17.4,24.1*
CCCN(C)C[C@@H]1OCCCC[C@@H](C)Oc2ccc(NC(=O)Nc3ccc(C(F)(F)F)cc3)cc2C(=O)N([C@H](C)CO)C[C@@H]1C,-74.4,-19.4,100.2*,106.7*,86.1,25.7,38.7*
COc1ccc(-c2ccc([C@H]3[C@@H](CO)N4CCCCN(C(=O)NC(C)C)C[C@@H]34)cc2)cc1,18.4,-5.2,81.3,.,.,.,.
Cn1cnc(S(=O)(=O)N2CC[C@@H]3[C@@H](CO)Nc4ccc(-c5cccc(F)c5)cc4[C@@H]32)c1,14.7,-9.8,102.7*,103.1*,79.0,9.8,11.5
CCCC#Cc1ccc([C@@H]2[C@H]3CN(Cc4ccncc4)CCCCN3[C@H]2CO)cc1,-69.8,-4.6,?,96.5*,17.2,36.6*,105.7*
SMILES,Pf Dd2 inh,C diff growth,T cruzi growth-1,T cruzi growth-2,T cruzi growth-3,3T3 cytotox,NIH3T3 tox 2
COC(=O)[C@H]1[C@H](CO)[C@H]2Cn3c(ccc(-c4ccccc4OC)c3=O)[C@H]2N1CC1CCCC1,.,-11.2,+,44.2,-11.6,-6.9,28.1*
Cc1cccc(S(=O)(=O)N2CCCCN3[C@H](C2)[C@@H](c2ccc(C#CC(C)C)cc2)[C@@H]3CO)c1,-33.9,-7.2,?,101.4*,112.4*,46.6*,98.4*
CCCNC(=O)N1C[C@H](C)[C@H](OC)CN(C)C(=O)c2ccc(NC(C)=O)cc2OC[C@@H]1C,-9.8,.,-18.7,.,.,.,.
C[C@@H]1CN([C@H](C)CO)C(=O)c2cc(NC(=O)Cc3cn(C)c4ccccc34)ccc2O[C@@H]1CN(C)S(=O)(=O)c1ccccc1,-0.7,-6.3,37.6,.,.,.,.
C[C@H](CO)N1C[C@H](C)[C@H](CN(C)Cc2ccccc2)Oc2ccc(NC(=O)Nc3cccc4ccccc34)cc2C1=O,15.5,2.0,-13.2,.,.,.,.
C/C=C/c1cnc2c(c1)C(=O)N([C@@H](C)CO)C[C@@H](C)[C@@H](CN(C)Cc1ccccc1F)O2,6.6,0.8,.,.,.,.,.
C[C@H](CO)N1C[C@H](C)[C@@H](CN(C)Cc2cccnc2)Oc2ncc(C#CCc3ccccc3)cc2C1=O,-59.3,-5.3,62.4,.,.,.,.
CN1C(=O)c2cc(NC(=O)C3CC3)ccc2OC[C@@H]2O[C@H](CC(=O)NCc3ccccc3F)CC[C@@H]21,3.5,-2.3,.,.,.,.,.
CC=Cc1ccc2n(c1=O)C[C@H]1[C@H](CO)[C@@H](C(=O)NCCc3ccncc3)N(CCC(F)(F)F)[C@@H]21 (mixture of isomers),7.3,-1.1,41.2,.,.,.,.
COc1ccc(S(=O)(=O)N(C)C[C@@H]2OCCCC[C@@H](C)Oc3ccc(NC(=O)Nc4ccccc4)cc3C(=O)N([C@H](C)CO)C[C@H]2C)cc1,-79.3,-3.7,103.9*,104.2*,62.0,-16.8,17.0
C[C@@H]1CCCCO[C@H](CN(C)S(=O)(=O)c2ccc(Cl)cc2)[C@H](C)CN([C@@H](C)CO)C(=O)c2cc(NC(=O)C3CCCCC3)ccc2O1,-80.0,-7.2,107.9*,103.2*,83.9,-8.3,23.7
C[C@H](CO)N1C[C@H](C)[C@@H](CN(C)Cc2ccc(C(F)(F)F)cc2)OCCCC[C@H](C)Oc2ccc(NC(=O)Nc3ccc4c(c3)OCO4)cc2C1=O,21.2,.,80.2,.,.,.,.
COc1ccc(-c2ccc3c(c2)[C@H]2[C@H](CCN2C(=O)C2CCOCC2)[C@@H](CO)N3C)cc1,-4.3,-5.2,11.6,.,.,.,.
